Test results: PubChem BioAssay AID1159580 (chemical genetic matrix, 2015)
“And” between values parts separate entries of the source, which are not always exact repeats. Equal entries are not always repeated. About 2,000 (36%) of roughly 5,500 compounds were called active. Inconclusive results (about 18%) are left out. Rule as the data show it: active = normalized growth mostly below about 0.91 (no sharp cut-off); inconclusive = no clear call, values can overlap the other calls; inactive = mostly above about 0.92. Some of the results follow.

Test: chemical genetic growth profiling, strain panel (AID 1159580);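 also: tested at 20 µM; growth read once vehicle control cultures reached saturation at 30 °C; 1 = growth at the plate median or of vehicle wells; lower values mean less growth of the strain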
Conditions: S. cerevisiae deletion strains, growth OD

Measured: normalized growth

CC[C@H]1OC(=O)[C@H](C)[C@@H](O[C@H]2C[C@@](C)(OC)[C@@H](O)[C@H](C)O2)[C@H](C)[C@@H](O[C@@H]2O[C@H](C)C[C@H](N(C)C)[C@H]2O)[C@](C)(O)C[C@@H](C)/C(=N/OCOCCOC)[C@H](C)[C@@H](O)[C@]1(C)O
inactive: locus YAL021C, strain ccr4, hits give low values 1.03 | locus YAL026C, strain drs2, hits give low values 1.02 | locus YAL030W, strain snc1, hits give low values 0.998 | locus YBL061C, strain skt5, hits give low values 1.01 | locus YBR009C, strain hhf1, hits give low values 0.998 | locus YBR021W, strain FUR4, hits give low values 1.02 | locus YBR023C, strain chs3, hits give low values 1.01 | locus YBR171W, strain sec66, hits give low values 1.03 | locus YBR229C, strain ROT2, hits give low values 1.01 | locus YBR231C, strain swc5, hits give low values 1.01 | locus YBR279W, strain paf1, hits give low values 1 | locus YCL011C, strain gbp2, hits give low values 1.01 | locus YCL016C, strain dcc1, hits give low values 1 | locus YCL029C, strain bik1, hits give low values 0.988 | locus YCL069W, strain vba3, hits give low values 1.02 | locus YCR088W, strain abp1, hits give low values 1.01 | locus YDL005C, strain med2, hits give low values 1.01 | locus YDL035C, strain GPR1, hits give low values 1.01 | locus YDL040C, strain nat1, hits give low values 1.01 | locus YDL074C, strain BRE1, hits give low values 0.975 | locus YDL101C, strain DUN1, hits give low values 0.991 | locus YDL134C, strain PPH21, hits give low values 1.01 | locus YDL185W, strain tfp1, hits give low values 1 | locus YDL192W, strain arf1, hits give low values 1.01 | locus YDR001C, strain nth1, hits give low values 1.01 | locus YDR069C, strain doa4, hits give low values 1.03 | locus YDR101C, strain arx1, hits give low values 0.994 | locus YDR137W, strain rgp1, hits give low values 0.969 | locus YDR159W, strain sac3, hits give low values 0.996 | locus YDR162C, strain NBP2, hits give low values 1.01 | locus YDR195W, strain ref2 0.994 | locus YDR297W, strain sur2, hits give low values 1.02 | locus YDR318W, strain mcm21, hits give low values 0.995 | locus YDR334W, strain swr1, hits give low values 1.01 | locus YDR335W, strain msn5, hits give low values 1.01 | locus YDR388W, hits give low values 0.999 | locus YDR392W, strain spt3, hits give low values 0.949 | locus YDR502C, strain sam2, hits give low values 1.01 | locus YEL003W, strain gim4, hits give low values 1.02 | locus YEL037C, strain rad23, hits give low values 1.02 | locus YEL061C, strain CIN8 (second series), hits give low values 1 | locus YEL061C, strain CIN8, hits give low values 1 | locus YER015W, strain faa2, hits give low values 1.01 | locus YER016W, strain bim1, hits give low values 0.995 | locus YER110C, hits give low values 1 | locus YER111C, strain swi4, hits give low values 1.01 | locus YER155C, strain BEM2 (second series), hits give low values 0.897 | locus YER155C, strain BEM2, hits give low values 1 | locus YER167W, strain BCK2, hits give low values 1 | locus YFR010W, strain ubp6, hits give low values 1.02 | locus YGL078C, strain dbp3, hits give low values 1 | locus YGL086W, strain mad1, hits give low values 1 | locus YGL167C, strain pmr1, hits give low values 1 | locus YGL173C, strain kem1, hits give low values 1.02 | locus YGL227W, strain vid30, hits give low values 1.03 | locus YGL240W, strain doc1, hits give low values 1.02 | locus YGL248W, strain PDE1, hits give low values 0.993 | locus YGL253W, strain hxk2, hits give low values 1.01 | locus YGR135W, strain pre9, hits give low values 1.04 | locus YGR229C, strain SMI1, hits give low values 1.01 | locus YHR013C, strain ard1, hits give low values 0.983 | locus YHR027C, strain rpn1, hits give low values 0.999 | locus YHR030C, strain SLT2, hits give low values 1.01 and 0.997 | locus YHR079C, strain IRE1 (second series), hits give low values 0.98 | locus YHR079C, strain IRE1, hits give low values 0.985 | locus YHR094C, strain hxt1, hits give low values 0.987 | locus YHR129C, strain ARP1, hits give low values 1.01 | locus YHR142W, strain chs7, hits give low values 1.02 | locus YHR200W, strain rpn10, hits give low values 1.01 | locus YIL066C, strain RNR3, hits give low values 0.983 | locus YIL073C, strain SPO22, hits give low values 1.07 | locus YIL125W, strain kgd1, hits give low values 1 | locus YIR030C, strain dcg1, hits give low values 0.997 | locus YJL092W, strain hpr5, hits give low values 1.01 | locus YJL095W, strain BCK1 (second series), hits give low values 1.01 | locus YJL095W, strain BCK1, hits give low values 0.97 and 0.99 | locus YJL115W, strain asf1, hits give low values 1.04 | locus YJL129C, strain trk1, hits give low values 1.02 | locus YJL134W, strain LCB3, hits give low values 1 | locus YJL154C, strain vps35, hits give low values 1.01 | locus YJL164C, strain tpk1, hits give low values 1.01 | locus YJL166W, strain qcr8, hits give low values 1.01 | locus YJL168C, strain set2, hits give low values 0.992 | locus YJL187C, strain SWE1 (second series), hits give low values 0.97 | locus YJL187C, strain SWE1, hits give low values 1.02 | locus YJR043C, strain POL32, hits give low values 1.01 | locus YJR066W, strain TOR1, hits give low values 0.977
